Compounds with a hit are over-represented: about 21% of the library has one in this group of screens.
HCV inhibitor – inhibitors of hepatitis C virus infection; AID 651820; Potency, µM (series often up to 41.8 µM), for inactives: at the highest dose activity change, negative = inhibition, actives largely listed as inhibitors; Huh7.5.1 HCVcc-Cre infection, luciferase reporter, 44 h; hit rate 3.4% among 340,000; also: potency is read from the fitted curve at half-maximal effect; % is scaled to controls: 0 for no effect and ±100 for the full control effect
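1,000 cells/well; 4 h culture; + compound; + HCVcc-Cre (~0.5 moi); 44 h; luciferase substrate, RT 15 min; read 15 sec.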
Pf growth 48h – P. falciparum growth inhibition at 48 hours (one generation); Potency, µM (titrated, usually from 28.7 µM), inactives show top-dose activity change, negative = inhibition, usual class: inhibitors; hit rate 5.9% among 310,000; AID 504832; P. falciparum luciferase growth in erythrocytes, 48 h; also: potency is read from the fitted curve at half-maximal effect; % is scaled to controls: 0 for no effect and ±100 for the full control effect
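Cell-based growth assay: transgenic P. falciparum expressing firefly luciferase, cultured in red cells within RPMI 1640 containing 0.5% w/v Albumax, 24 mM bicarbonate and gentamycin. A drop in luciferase activity indicates inhibition.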
Shiga toxin inh – inhibitors of Shiga toxin in Vero cells | Vero cells, Shiga toxin protein synthesis inhibition reporter | inhibition, % at 38.7 µM | hit rate 9.2% among 290,000; in the data active = inhibition mostly above about 28%, no sharp cut-off; inactive = mostly below about 43%; also: 0% is about no effect
Pf growth 96h – inhibits malaria parasite growth, 96 h; P. falciparum luciferase reporter growth, 96 h; Potency, µM (doses to about 28.7 µM), without a hit: at the highest dose activity change, negative = inhibition, usual class: inhibitors; hit rate 6.9% among 320,000; AID 504834; also: potency is read from the fitted curve at half-maximal effect; % is scaled to controls: 0 for no effect and ±100 for the full control effect
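Readout is luminescence from an integrated firefly luciferase in P. falciparum. Red cells, 2% hematocrit and 0.05% parasitemia final, were cultured with compound through two parasite generations (96 hours) at 37 C, 5% CO2.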
AMA1-RON2 inh – AMA1-RON2 (P. falciparum) interaction inhibition; AlphaScreen AMA1-biotinylated RON2 peptide binding; Potency, µM (highest dose often 58.2 µM), for inactives: top-dose activity change, negative = inhibition, actives largely listed as inhibitors; AID 720542; hit rate 0.2% among 360,000;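 also: potency is read from the fitted curve at half-maximal effect; 0% = vehicle wells and -100% = peptide control; nearly all actives have a fitted effect of over 45% in size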
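AMA1 (3D7) with his tag at 25 nM final met compounds first, then biotinylated RON2 peptide at 25 nM; detection used donor plus acceptor beads, 10 µg/mL apiece, read by AlphaScreen after 30 min at room temperature.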
Cycloheximide cs – counter-screen for Shiga toxin inhibitors: cycloheximide protein synthesis inhibition | AID 2314 | max response, % | cell reporter, cycloheximide protein synthesis inhibition counterscreen | hit rate 12% among 300,000; in the data active = max response mostly above about 13%, no sharp cut-off; inactive = mostly below about 14%; also: read at 38.3 µM for the half of the compounds with a filed dose; 0% is about no effect
Numbers without * were called inactive; ? = inconclusive; · = not tested or not shown; [ ] = dose if it differs, or a comment. Unless noted, calls follow the shape of the dose curve; as a rule, active = well fitted curve in the direction sought with a large enough effect; inconclusive = small, poorly fitted or top-dose-only effect, or another doubt; inactive = no such curve, though single readings can be large; an effect the other way counts as inactive or inconclusive.

SMILES | HCV inhibitor | Pf growth 48h | Shiga toxin inh | Pf growth 96h | AMA1-RON2 inh | Cycloheximide cs
CCCCCCN(C(=O)CCCCCN1C(=O)NC(c2ccc(C3CCCCC3)cc2)C(C(=O)OCc2ccccc2)=C1C)C(C(=O)NCCCC)c1ccc(OCC(=O)OC)c(C(=O)OC)c1 (centres undefined) | · | 2.9µM* | 14 | 2.1µM* | · | -3
Cc1ccccc1/C(N)=N/OC(=O)/C=C/c1ccccc1 | ? | -14% | 159* | · | 4% | 44*
O=C(NCC1CCOCC1)c1cc(COc2cccc(C(F)(F)F)c2)on1 | ? | 18% | -2 | -3% | 7% | -3
Cc1oc(-c2ccc(Cl)cc2)nc1CN1CCCC(C(=O)NCCCN2CCCC2=O)C1 (centres undefined) | ? | · | -13 | ? | 1% | -1
CCOC(=O)C1CCN(C(=O)CSc2c3c(nc4ccccc24)CCC3)CC1 | -8% | 0% | -4 | 21% | -12% | -5
Cc1ccccc1-n1nc(C(=O)c2cccs2)cc(-c2nc3ccccc3[nH]2)c1=N | 10µM* | 3.7µM* | 8 | ? | 34% | -2
Cc1ccc(NC(=O)c2cc(-c3ccc(F)cc3)on2)cc1C | -4% | 22% | 35 | ? | -4% | 20*
O=C(NCCN1CCOCC1)C(=O)NCC1OCCCN1S(=O)(=O)c1cc(F)ccc1F (centres undefined) | 13% | 31% | -13 | 62% | 1% | -3
COc1ccc(-c2cc(-c3ccc(C)cc3)n[nH]2)c(O)c1 | ? | ? | 94* | 34% | 74% | 44*
O=C(CNC(=O)c1ccccc1C(=O)O)c1ccccc1 | 20% | 125% | 62* | 59% | 12% | 49*
O=C(c1ccc(OC2CCN(C/C=C/c3ccc(F)cc3)CC2)cc1)N1CCCC1 | ? | 8.3µM* | -6 | 4.1µM* | -6% | -2
CCOc1ncccc1C(=O)N1CCN(S(=O)(=O)c2cccs2)CC1 | 1% | 9% | · | 1% | -9% | ·
COc1cccc(/C=N/NC(=O)c2cnccn2)c1O | -8% | ? | 89* | -15% | 57% | 37*
CCOC(=O)C1=C(c2ccccc2)N=c2s/c(=C\c3ccco3)c(=O)n2C1c1cccs1 (centres undefined) | -20% | 16% | -6 | -13% | ? | -1
CCN1CCN(c2ccc(Nc3ccnc4ccccc34)cc2)CC1 | 11µM* | 0.66µM* | · | ? | -3% | ·
O=C(O)c1nccnc1C(=O)Nc1ccccc1-c1ccccc1 | 5% | -64% | 3 | -1% | -6% | 10
Cc1sc2ncnc(NCc3ccccc3)c2c1C | 5.6µM* | -2% | -6 | ? | 6% | -3
N#CCSc1ncnc2ccccc12 | ? | -13% | -4 | -26% | 5% | 1
COCCN1C[C@@H](CO)O[C@@H](n2cnc3c(NCCN(C)C)ncnc32)C1 | · | · | · | · | 74% | ·
COc1ccc(OC)c(NC(=O)CCN2C(=O)c3cccc([N+](=O)[O-])c3C2=O)c1 | 4% | -9% | -14 | 0% | -5% | -1
O=C(CCSc1ccc(Cl)cc1)N1CCN(c2ncccn2)CC1 | -5% | 8% | 38 | -9% | -9% | 17*
Cn1c(N)c(-c2ccccc2)c2ccc([N+](=O)[O-])cc2c1=O | ? | ? | -3 | 1% | -11% | -2
COc1ccc(C)cc1NS(=O)(=O)c1ccc2c(c1)n(C)c(=O)n2C | 8% | -9% | -4 | 5.9µM* | 1% | -4
COc1ccc2[nH]c3c(NCCC4=CCCCC4)ncnc3c2c1 | 2.8µM* | 3% | 125* | 3.7µM* | ? | 33*
O=[N+]([O-])c1cccc(C=NNc2ccccc2)c1 | ? | · | · | · | -4% | ·
SMILES | HCV inhibitor | Pf growth 48h | Shiga toxin inh | Pf growth 96h | AMA1-RON2 inh | Cycloheximide cs
Cc1cccc(C)c1NC(=O)c1ccc2sc([C@@H]3O[C@H](CO)[C@H](O)[C@H](O)[C@H]3O)nc2c1 | · | · | · | · | 4% | ·
O=C(NCc1cccc(C(F)(F)F)c1)N1CCN(C(=O)c2ccccc2)CC1 | -5% | · | · | · | 0%[11.6 µM] | ·
S=C(NCC1CCCCC1)Nc1ccc(Oc2ccccc2)cc1 | ? | -25% | 21 | -13% | 47% | -2
O=c1[nH]c(=S)[nH]c2sc3c(c12)CCCCCC3 | 29% | -7% | -10 | ? | 36% | -2
CC1CN(c2ccc(C(F)(F)F)cc2[N+](=O)[O-])CCN1S(C)(=O)=O (centres undefined) | 4% | 13% | -3 | 17% | 1% | -2
OC(c1ccc(Cl)cc1)c1nccc2ccccc12 (centres undefined) | 8% | 18% | · | ? | -2% | 9
O=C(OCc1cn([C@H]2C[C@H](c3ccc(Cl)cc3)N(CC3CCCCC3)C[C@@H]2O)nn1)c1ccccc1 | · | · | · | · | -9% | ·
CN(Cc1cccc2cnccc12)C(=O)c1cc(COc2ccc(F)cc2F)on1 | 8.9µM* | ? | -7 | 3% | -8% | -1
CCc1ccc(NC(=O)CCc2ccc(CC)o2)cc1 | -11% | 34% | · | ? | 37% | 14*
O=C(Cn1ccc2ccccc2c1=O)NCC(=O)N1CCCCC1 | 17% | 23% | -8 | -4% | 10% | -1
Cc1ccc(C(=O)Nc2nc(C)c(C(=O)Nc3ccc4c(c3)CCC4)s2)cc1 | ? | 139% | 48* | -2% | -10% | 45*
O=C(CCC1CCCC1)NC1CCCCC1 | -7% | · | 65* | 126% | -1% | 18*
O=C(Nc1ccccc1N1CCCC1)C1CCN(C(=O)c2ccc(F)cc2)CC1 | 1% | ? | · | 2% | 5% | ·
C#Cc1ccc(NC(=O)C2(C)CCN2C(=O)c2cc(C)n(C)n2)cc1 (centres undefined) | · | · | · | · | 10% | ·
Cc1cc(OC2CCCCC2)nc(NCc2ccccc2)n1 | 8% | ? | -6 | 5.2µM* | -1% | -7
COc1cccc(OCc2cc(C(=O)NCc3ccc4c(c3)OCO4)no2)c1 | -1% | 20% | 48* | 86% | 16% | 44*
Cc1ccc(S(=O)(=O)Oc2ccc(C)cc2/C=N/N=C2\NC(=O)C(C)S2)cc1 (centres undefined) | -3% | 32% | 73* | ? | 50% | 30*
CCOc1ccccc1C(=O)Nc1ccc(S(=O)(=O)N2CCOCC2)cc1 | 13µM* | -17% | -12 | 17% | 2% | -1
COc1ccc(N(C(=O)c2ccco2)C(C(=O)NC2CCCC2)c2ccncc2)cc1 (centres undefined) | ? | 5% | -10 | 10% | -1% | 1
Cc1cc(C)nc(Nc2ccccc2Br)n1 | -4% | 22% | -10 | ? | 10% | -2
O=[N+]([O-])c1ccc(N/N=C/c2ccccc2)c(F)c1 | -8% | 166% | 63* | 273% | -7% | 74*
CNC(=O)c1ccc(-c2ccc(OC)cc2)s1 | ? | 9% | 78* | 0% | 6% | 26*
CCCCCOC(=O)Cc1c(C)nc(-c2ccccc2)[nH]c1=O | 23% | 1.9µM* | -7 | ? | -5% | -1
O=C(NC1CCCCCC1)c1c(O)nc2sccn2c1=O | 21% | 6.6µM* | · | 4.7µM* | -6% | ·
COc1ccc(CCNC(=O)c2ccc(F)c(S(=O)(=O)N3CCCCC3)c2)cc1 | · | · | · | · | 0% | ·
COc1ccc2[nH]c3c(c2c1)CCN1C(=O)N([C@@H](C)C(=O)NCCc2ccc(OC)c(OC)c2)C(=O)[C@]31C | ? | ? | -4 | 10µM* | -11% | -2
COC(=O)[C@]1(Cc2ccccc2)N[C@H](c2ccc(-c3cccc(Cl)c3)cc2)[C@@H]2C(=O)N(C)C(=O)[C@@H]21 | ? | 13µM* | · | 5.2µM* | -17% | ·

Compound activity (PubChem BioAssay)
